# According to the supplement of paper PMC8728848:
# Only a selection was taken, and the strongest signals are over-represented in it overall.
# B1: UEA-I (Ulex europaeus), P22972 (protein)
# chain: SDDLSFKFKNFSQNGKDLSFQGDASVIETGVLQLNKVGNNLPDETGGIARYIAPIHIWNCNTGEVASFITSFSFFMETSANPKAATDGLTFFLAPPDSPLRRAGGYFGLFEDTKDNDSSYQTVAVEFDTIGSPVNFDDPGFPHIGIDVNRVKSINAERWNKRYGLNNVANVEIIYEASSKTLTASLTYPSDQTSISVTSIVDLKEILPEWVSVGFSGGTYIGRQATHEVLNWYFTSNLIN
# Legend:
# Test in all cases: glycan array binding signal (z-score within array); higher = stronger binding
# Conditions in all cases: glycan notation: IUPAC condensed, linker removed
# [1] = biological target: Fuc(a1-2)Gal(b1-3)GalNAc(b1-4)[Neu5Ac(a2-3)]Gal(b1-4)Glc
# In short: (§1)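 The binding signal is a Z-score computed within each array and averaged over linkers. Arrays of the same protein sequence at different concentrations or buffers were also averaged together. Data originate from 3228 arrays in the Consortium for Functional Glycomics database, kept only where the protein sequence was available.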
# Fuc(a1-2)Gal(b1-4)Glc = biological target: Fuc(a1-2)Gal(b1-4)Glc
# In short: as §1
# Fuc(a1-2)Gal(b1-4)Glc6S = biological target: Fuc(a1-2)Gal(b1-4)Glc6S
# In short: as §1
# Fuc(a1-2)Gal(b1-4)GlcNAc = biological target: Fuc(a1-2)Gal(b1-4)GlcNAc
# In short: as §1
# [2] = biological target: Fuc(a1-2)Gal(b1-4)GlcNAc6S
# In short: as §1
# Fuc(a1-2)Gal6S(b1-4)Glc = biological target: Fuc(a1-2)Gal6S(b1-4)Glc
# In short: as §1
# [3] = biological target: Fuc(a1-2)Gal6S(b1-4)Glc6S
# In short: as §1
# [4] = biological target: Fuc(a1-2)[Gal(a1-4)]Gal(b1-4)GlcNAc
# In short: as §1
# [5] = biological target: Fuc(a1-2)[GalNAc(a1-3)]Gal(b1-4)GlcNAc
# In short: as §1
# [6] = biological target: Fuc(a1-2)[GalNAc(a1-4)]Gal(b1-4)GlcNAc
# In short: as §1
# Gal(a1-3)Gal(b1-3)GlcNAc = biological target: Gal(a1-3)Gal(b1-3)GlcNAc
# In short: as §1
# Gal(a1-3)Gal(b1-4)Glc = biological target: Gal(a1-3)Gal(b1-4)Glc
# In short: as §1
# Gal(a1-3)Gal(b1-4)GlcNAc = biological target: Gal(a1-3)Gal(b1-4)GlcNAc
# In short: as §1
# [7] = biological target: Gal(a1-4)Gal(b1-3)GlcNAc(b1-2)Man(a1-3)[Gal(a1-4)Gal(b1-3)GlcNAc(b1-2)Man(a1-6)]Man(b1-4)GlcNAc(b1-4)GlcNAc
# In short: as §1
# Gal(a1-4)Gal(b1-4)GlcNAc = biological target: Gal(a1-4)Gal(b1-4)GlcNAc
# In short: as §1
# Gal(a1-4)GlcNAc = biological target: Gal(a1-4)GlcNAc
# In short: as §1
# [8] = biological target: Gal(b1-4)GlcNAc(b1-2)[Gal(b1-4)GlcNAc(b1-4)]Man(a1-3)[Gal(b1-4)GlcNAc(b1-2)[Gal(b1-4)GlcNAc(b1-6)]Man(a1-6)]Man(b1-4)GlcNAc(b1-4)GlcNAc
# In short: as §1
# Gal3S6S(b1-4)GlcNAc6S = biological target: Gal3S6S(b1-4)GlcNAc6S
# In short: as §1
# Gal6S(b1-4)GlcNAc = biological target: Gal6S(b1-4)GlcNAc
# In short: as §1
# [9] = biological target: GalNAc(a1-3)Fuc(a1-2)Gal(b1-4)GlcNAc(b1-3)[GalNAc(a1-3)Fuc(a1-2)Gal(b1-4)GlcNAc(b1-6)]GalNAc
# In short: as §1
# GalNAc(b1-3)Gal = biological target: GalNAc(b1-3)Gal
# In short: as §1
# [10] = biological target: Glc(a1-6)Glc(a1-6)Glc(a1-6)Glc
# In short: as §1
# Glc(b1-4)Glc = biological target: Glc(b1-4)Glc
# In short: as §1
# Glc(b1-6)Glc = biological target: Glc(b1-6)Glc
# In short: as §1
# [11] = biological target: GlcNAc(a1-4)Gal(b1-4)GalNAc
# In short: as §1
# [12] = biological target: GlcNAc(a1-6)Gal(b1-4)GlcNAc
# In short: as §1
# [13] = biological target: GlcNAc(b1-2)[GlcNAc(b1-6)]Man(a1-6)[GlcNAc(b1-2)Man(a1-3)]Man(b1-4)GlcNAc(b1-4)GlcNAc
# In short: as §1
# Kdn(a2-3)Gal(b1-4)GlcNAc = biological target: Kdn(a2-3)Gal(b1-4)GlcNAc
# In short: as §1
# [14] = biological target: Neu5Ac(a2-3)Gal(b1-3)GalNAc
# In short: as §1
# [15] = biological target: Neu5Ac(a2-3)Gal(b1-3)GlcNAc(b1-3)Gal(b1-4)GlcNAc
# In short: as §1
# [16] = biological target: Neu5Ac(a2-3)Gal(b1-3)[Fuc(a1-4)]GlcNAc
# In short: as §1
# [17] = biological target: Neu5Ac(a2-3)Gal(b1-3)[Fuc(a1-4)]GlcNAc(b1-3)Gal(b1-4)[Fuc(a1-3)]GlcNAc
# In short: as §1
# [18] = biological target: Neu5Ac(a2-3)Gal(b1-3)[Neu5Ac(a2-6)]GalNAc
# In short: as §1
# [19] = biological target: Neu5Ac(a2-3)Gal(b1-4)GlcNAc(b1-3)Gal(b1-3)GlcNAc
# In short: as §1
# [20] = biological target: Neu5Ac(a2-3)Gal(b1-4)GlcNAc(b1-6)[Gal(b1-3)]GalNAc
# In short: as §1
# [21] = biological target: Neu5Ac(a2-3)Gal(b1-4)GlcNAc(b1-6)[Neu5Ac(a2-3)Gal(b1-3)]GalNAc
# In short: as §1
# Neu5Ac(a2-3)GalNAc = biological target: Neu5Ac(a2-3)GalNAc
# In short: as §1
binder,measurement,setting,value
B1,glycan array binding signal (z-score),[1],-0.19
same,glycan array binding signal (z-score),Fuc(a1-2)Gal(b1-4)Glc,5.21
same,glycan array binding signal (z-score),Fuc(a1-2)Gal(b1-4)Glc6S,8.13
same,glycan array binding signal (z-score),Fuc(a1-2)Gal(b1-4)GlcNAc,6.42
same,glycan array binding signal (z-score),[2],6.86
same,glycan array binding signal (z-score),Fuc(a1-2)Gal6S(b1-4)Glc,4.06
same,glycan array binding signal (z-score),[3],8.02
same,glycan array binding signal (z-score),[4],5.33
same,glycan array binding signal (z-score),[5],-0.183
same,glycan array binding signal (z-score),[6],4.61
same,glycan array binding signal (z-score),Gal(a1-3)Gal(b1-3)GlcNAc,-0.18
same,glycan array binding signal (z-score),Gal(a1-3)Gal(b1-4)Glc,-0.172
same,glycan array binding signal (z-score),Gal(a1-3)Gal(b1-4)GlcNAc,-0.186
same,glycan array binding signal (z-score),[7],-0.17
same,glycan array binding signal (z-score),Gal(a1-4)Gal(b1-4)GlcNAc,-0.176
same,glycan array binding signal (z-score),Gal(a1-4)GlcNAc,-0.174
same,glycan array binding signal (z-score),[8],-0.175
same,glycan array binding signal (z-score),Gal3S6S(b1-4)GlcNAc6S,-0.174
same,glycan array binding signal (z-score),Gal6S(b1-4)GlcNAc,-0.188
same,glycan array binding signal (z-score),[9],-0.158
same,glycan array binding signal (z-score),GalNAc(b1-3)Gal,-0.18
same,glycan array binding signal (z-score),[10],-0.177
same,glycan array binding signal (z-score),Glc(b1-4)Glc,-0.178
same,glycan array binding signal (z-score),Glc(b1-6)Glc,-0.185
same,glycan array binding signal (z-score),[11],-0.175
same,glycan array binding signal (z-score),[12],-0.176
same,glycan array binding signal (z-score),[13],-0.186
same,glycan array binding signal (z-score),Kdn(a2-3)Gal(b1-4)GlcNAc,-0.185
same,glycan array binding signal (z-score),[14],-0.18
same,glycan array binding signal (z-score),[15],-0.182
same,glycan array binding signal (z-score),[16],-0.181
same,glycan array binding signal (z-score),[17],-0.186
same,glycan array binding signal (z-score),[18],-0.17
same,glycan array binding signal (z-score),[19],-0.178
same,glycan array binding signal (z-score),[20],-0.183
same,glycan array binding signal (z-score),[21],-0.179
same,glycan array binding signal (z-score),Neu5Ac(a2-3)GalNAc,-0.177
